# HTR5A ag: activates human HTR5A in OPRM1-OPRD1 agonist counter-screen. HTR5A agonist assay, luminescence, cell-based. AID 504692. hit rate 0.61% among 340,000. activation, % at 9.3 µM. P47898; in the data active = activation mostly above about 9.5%, no sharp cut-off; inactive = mostly below about 7.6%;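 note: 0% = cells with vehicle only and 100% = reference agonist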
# Target sequence (P47898 whole entry, looked up): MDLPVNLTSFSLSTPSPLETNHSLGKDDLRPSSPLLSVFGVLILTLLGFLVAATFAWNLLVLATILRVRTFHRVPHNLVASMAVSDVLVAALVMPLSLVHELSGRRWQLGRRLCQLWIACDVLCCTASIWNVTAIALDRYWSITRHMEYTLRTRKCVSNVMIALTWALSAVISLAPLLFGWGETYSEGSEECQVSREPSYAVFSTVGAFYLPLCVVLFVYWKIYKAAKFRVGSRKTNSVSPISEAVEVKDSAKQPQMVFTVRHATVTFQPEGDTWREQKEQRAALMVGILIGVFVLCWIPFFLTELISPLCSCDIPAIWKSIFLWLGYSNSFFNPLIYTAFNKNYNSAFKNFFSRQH
# OPRM1-OPRD1 inv: inverse agonists of human mu-delta opioid receptor heterodimerization; P35372+P41143; cell-based MOR-DOR heterodimer luminescence, inverse agonism; inhibition, % at 9.3 µM; hit rate 0.21% among 340,000; AID 504357; in the data active = inhibition above about 22%, passing the limit was not always enough;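 note: 0% = cells with DMSO and 100% = wells without cells with DMSO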
# OPRM1-OPRD1 ag: OPRM1-OPRD1 heterodimerization agonism; hit rate 0.3% among 340,000; activation, % at 9.3 µM; cells, luminescence; P35372+P41143; in the data active = activation above about 18%;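 note: 0% = vehicle-treated cells and 100% = reference agonist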
# HTR5A inv ag: HTR5A inverse agonism, opioid heterodimer counter-screen; HTR5A cell line, luminescence; inhibition, % at 9.3 µM; hit rate 0.083% among 340,000; AID 504634; in the data active = inhibition mostly above about 23%, no sharp cut-off; inactive = mostly below about 18%;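 note: 0% = cells with DMSO and 100% = no-cell wells with DMSO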
# OPRM1-D1 inv cf: confirmation of human OPRM1-OPRD1 heterodimerization inverse agonists | shares compounds with OPRM1-OPRD1 inv | cells expressing OPRM1/OPRD1 heterodimer, luminescence | inhibition, % at 9.3 µM | hit rate 20% among 580; in the data active = inhibition above about 32%;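 note: 0% = cells with DMSO and 100% = wells lacking cells with DMSO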
# HTR5A inv count: HTR5A inverse agonism, opioid heterodimer counter-screen; shares compounds with OPRM1-OPRD1 inv; HTR5A-expressing cells, luminescence; inhibition, % at 9.3 µM; 580 tested, under 10 active; AID 504914; call rule not given here;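 note: 0% = cells with DMSO and 100% = no-cell wells with DMSO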
# Starred values were filed as active, the others as inactive; i = inactive; · = no result given. Compounds with a hit are over-represented: about 1.1% of the library has one in this group of screens.
SMILES,HTR5A ag,OPRM1-OPRD1 inv,OPRM1-OPRD1 ag,HTR5A inv ag,OPRM1-D1 inv cf,HTR5A inv count
Cc1cccc(NC(=O)NNC(=O)CCc2ccccc2)c1,0.3,2.3,-0.4,-10.3,·,·
Cc1cc(=O)c(C(=O)O)nn1-c1cccc(C(F)(F)F)c1,-2.1,14.3,-2.7,13.1,·,·
CCCCCCC[C@@H](C/C=C/CCC(=O)N(C)C/C(=C/Cl)C/C(=C\C(=O)N1CC(OC)=CC1=O)OC)OC,0.1,39.2*,-8.4,-0.5,-22.1,-119.7
CCC1=NC(c2ccc(OC)cc2)N(O)C1(C)C (stereo unspecified),-1.1,15.2,-2.7,-3.8,·,·
CC(=O)/C=C1/C(=O)Nc2ccccc21,-2.0,73.5*,-14.1,4.8,71.5*,1.8
C/C(O)=C(/C#N)c1nc2ccccc2[nH]1,-6.7,0.6,-0.1,-12.8,·,·
CC(=O)Nc1ccc(/C(C)=N/NS(=O)(=O)c2ccc(C)cc2)cc1,1.9,5.7,-1.0,-54.8,·,·
Cc1c(N=C2C(=O)Nc3ccccc32)c(=O)n(-c2ccccc2)n1C,-6.2,52.1*,-10.1,17.5,41.7*,23.0
O=C(CSc1nc2c([nH]c3ccccc32)c(=O)n1-c1ccccc1)NCC1CCCO1 (stereo unspecified),-15.1,51.4*,-9.3,28.7,21.9,-8.6
Cc1cccc2c1NC(=O)C2=Nc1ccc(Cl)cc1,-4.7,55.1*,-11.0,2.0,44.5*,17.0
CCCN(CCC)c1nc(-c2ccccn2)nc2ccccc12,-0.8,39.2*,-8.7,3.0,-159.4,-18.6
CC(C)N(C(=O)[C@H]1C[C@H](CC(=O)NCCCN(C)C)C(=O)N2CCc3c([nH]c4cc(CCC(=O)N(C)C)ccc34)[C@]12C)C(C)C,2.3,18.1,-3.7,-8.0,·,·
CCN(CC)CCNC(=O)C1(O)c2cc(Br)ccc2NC(=O)N1c1ccccc1 (stereo unspecified),5.5,14.0,-3.1,-19.3,·,·
CCn1nc(C)cc1C(=O)N(C)C1CCCN(Cc2ccccc2F)C1 (stereo unspecified),1.8,14.3,-2.7,-5.4,·,·
Cc1nn(CCC(=O)NNC(=S)Nc2ccc(F)cc2)c(C)c1Br,-3.0,43.6*,-7.9,-26.7,1.8,7.4
C=CCC1(CC=C)CCCN1C(=O)c1cc(COc2ccccc2SC)on1,-3.3,-8.3,1.2,-2.5,·,·
Oc1[nH]c2ccccc2c1/C=N/N1CCCCC1,-3.3,37.4*,-6.2,8.9,26.8,-14.7
CC(C)(C)NC(=O)CSCc1c(Cl)cccc1Cl,-0.7,6.2,-0.9,12.2,·,·
O=C1NC(=S)S/C1=C\c1cc(Cl)cc(Cl)c1O,0.4,34.6*,-7.1,-1.6,-59.1,-13.0
CN(C)CCC(=O)N1C/C(=C/c2ccccc2)C(=O)/C(=C\c2ccccc2)C1,-6.3,42.9*,-8.3,24.6,21.0,16.0
CC1CCCCN1CCCNC(=O)C1CCCN(c2ncnc3c2nc2n3CCCCC2)C1 (stereo unspecified),0.7,11.9,-2.3,-0.6,·,·
CN(C)C(=O)CSc1n[nH]c(=O)n1CCc1ccccc1,-1.9,38.2*,-6.0,2.8,-58.2,-2.9
CN(C(=O)c1cccc(NC(=O)Cc2ccc(NC(=O)C3CCCN(C(=O)CCc4ccccc4)C3)cc2)c1)C1CCCC1 (stereo unspecified),-0.5,-16.4,3.5,1.7,·,·
Cc1ccc(OCCCN2C(=O)C(=O)c3cccc(C)c32)cc1,-1.0,45.0*,-8.3,2.7,12.3,5.1
CC(C)(C)OC(=O)C[C@@H]1C/C=C\C[C@H](CC(=O)N(CCO)Cc2ccccc2)C(=O)NC[C@@H](c2ccccc2)OC1=O,-10.0,56.3*,-12.2,36.3,-426.6,-0.9
SMILES,HTR5A ag,OPRM1-OPRD1 inv,OPRM1-OPRD1 ag,HTR5A inv ag,OPRM1-D1 inv cf,HTR5A inv count
CC(C)C(=O)Nc1nnc(NC(=S)Nc2ccccc2)s1,-2.6,36.0*,-7.9,14.3,33.8*,10.0
CCCCN(C(=O)c1cc(OC)c(OC)c(OC)c1)C1=CC2CCC(C1)N2C (stereo unspecified),-1.7,-0.5,0.1,4.9,·,·
O=C(COC(=O)c1ccccn1)c1cccc(Br)c1,-2.2,37.1*,-7.2,16.6,13.8,9.0
Cc1ccc(S(=O)(=O)NC(=O)Nc2ccc(C)cc2C)cc1,-0.4,4.0,-0.8,-2.3,·,·
CC1(C)C(c2ccccc2)=NC(c2ccc(F)cc2)N1O (stereo unspecified),3.6,29.4*,-5.1,-5.1,-13.1,-57.1
O=C(C1=C(O)C(=O)N(CCN2CCOCC2)C1c1ccco1)c1cc2ccccc2o1 (stereo unspecified),0.9,33.6*,-6.3,-3.7,-102.0,-40.4
CC(=O)c1ccc(OCCCOc2cccc3cccnc23)cc1,1.0,10.9,-2.3,-3.7,·,·
COc1ccc(N=C2C(=O)Nc3c(C)cccc32)cc1,-6.8,61.6*,-11.4,24.8,51.2*,24.2
Cc1ccccc1-n1c(=O)n(Cc2ccc(C(=O)O)cc2)c(=O)c2[nH]cnc21,-1.8,6.0,-1.3,6.7,·,·
Cc1ccc(-c2nn(-c3cccc(F)c3)cc2CN(Cc2nccn2C)C(C)C)o1,-4.1,1.2,-0.2,10.5,·,·
c1ccc(Nc2ccccc2Nc2ccccn2)nc1,2.0,-12.9,2.3,11.6,·,·
N#CCCN(C(=O)COC(=O)CCN=C1NS(=O)(=O)c2ccccc21)c1ccc(F)cc1,0.2,6.2,-0.9,4.5,·,·
Cc1cc(Cl)ccc1NC(=S)N1CCN(Cc2ccc3c(c2)OCO3)CC1,-1.7,-29.4,5.0,39.3,·,·
O=C(Nc1ccc(Br)cc1)N1CCCCCCC1,1.9,33.1*,-5.8,6.3,-67.7,-18.4
CC(=O)Nc1cccc(C(=O)OCC(=O)c2ccc(S(=O)(=O)N3CCCCC3)cc2)c1,-7.1,47.3*,-8.6,17.8,48.8*,14.9
COc1ccc(C2N=C(c3ccccc3)C(C)(C)N2O)cc1 (stereo unspecified),-1.3,43.5*,-7.5,-22.9,11.6,-0.3
COc1cn(-c2ccccc2)nc1C(=O)OCC(=O)Nc1ccc(C)c(C)c1,1.8,6.7,-1.6,-4.3,·,·
CN(C)CC(=O)c1ccc(-c2ccccc2)cc1,-1.0,33.5*,-6.1,0.1,-41.8,-12.0
CCCCn1c(N)c(N(CC(C)C)C(=O)c2ccc(Br)s2)c(=O)[nH]c1=O,0.5,15.7,-3.0,13.7,·,·
Cc1ccc(C(=O)OCC(=O)c2ccc(S(=O)(=O)N3CCCCC3)cc2)o1,-6.7,52.5*,-8.1,20.1,i,-10.7
Cc1cc(=O)n2nc(N3CCCC(C(=O)NCc4ccccc4C)C3)sc2n1 (stereo unspecified),11.3,6.2,-1.1,-34.4,·,·
CCOC(=O)c1ccccc1OC(=O)NNc1ccccc1,-6.0,37.4*,-7.1,21.5,-18.1,-5.8
Cc1ccc2oc(/N=C(\N)NC(=O)C(C)(C)C)nc2c1,-9.4,44.6*,-8.7,14.2,18.8,-10.8
CC(C)(C)c1cc(Cl)c(O)c(NC(=S)NC(=O)c2cccnc2)c1,-4.2,46.7*,-10.1,11.6,6.0,8.9
CC1(C)CC(=O)C(C2(O)C(=O)N(Cc3ccccc3)c3ccccc32)CO1 (stereo unspecified),-6.9,28.6,-5.8,18.1,·,·
ON(Cc1c(F)cccc1Cl)Cc1c(F)cccc1Cl,-4.2,35.1*,-7.0,1.9,70.1*,9.3
COC(=O)C1NN=C(C(=O)c2ccc(Cl)cc2)C1c1ccc(OC)cc1 (stereo unspecified),-9.1,46.9*,-7.8,24.4,15.8,1.8
O=[N+]([O-])c1ccc(O)c(C=NNc2ccc(S(=O)(=O)O)cc2)c1,-3.8,31.2*,-6.2,14.7,-84.9,-11.8
